Test results published in PubChem BioAssay AID693 (University of Pittsburgh Molecular Library Screening Center, 2007).
The campaign covered roughly 97,000 compounds. About 130 (0.13%) were called active. Cut-off read from the data, not from the text of the source: active = inhibition above about 34% (passing the limit was not always enough); inactive = the rest. What follows is part of a selection rich in actives, with near analogues and random picks from the rest.

What follows are compounds tested against Serine/threonine-protein kinase PLK1 (Homo sapiens) (UniProt P53350) (assay: blockers of phosphopeptide binding to Plk1 PBD – biochemical, fluorescence polarization, primary screen (AID 693)). Conditions: stronger effect = higher value,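 tested at about 20 µM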.
Sequence of Serine/threonine-protein kinase PLK1 (Homo sapiens) (P53350 whole entry, looked up): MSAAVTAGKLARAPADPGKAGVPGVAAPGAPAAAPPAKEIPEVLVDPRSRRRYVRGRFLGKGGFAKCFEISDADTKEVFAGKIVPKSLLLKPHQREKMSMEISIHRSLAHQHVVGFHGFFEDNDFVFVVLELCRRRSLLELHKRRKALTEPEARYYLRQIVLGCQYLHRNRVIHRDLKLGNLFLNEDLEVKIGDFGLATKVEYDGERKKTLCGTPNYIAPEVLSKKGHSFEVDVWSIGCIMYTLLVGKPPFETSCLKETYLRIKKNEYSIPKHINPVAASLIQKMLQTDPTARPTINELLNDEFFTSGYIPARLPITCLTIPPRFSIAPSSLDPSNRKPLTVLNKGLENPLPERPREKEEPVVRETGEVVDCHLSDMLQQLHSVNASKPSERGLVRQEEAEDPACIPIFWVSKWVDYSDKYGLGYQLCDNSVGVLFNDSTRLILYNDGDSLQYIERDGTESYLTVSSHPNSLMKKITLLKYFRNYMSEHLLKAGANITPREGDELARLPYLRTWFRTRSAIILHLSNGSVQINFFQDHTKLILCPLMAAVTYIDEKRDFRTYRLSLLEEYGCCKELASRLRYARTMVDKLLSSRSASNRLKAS

Row | SMILES | inhibition
1 | Cc1nc2c(-c3ccc(F)cc3)c(C)nn2c(C)c1CCC(=O)NCc1ccco1 | 2.38% (inactive)
2 | O=C(O)C1CC=CCC1C(=O)Nc1ccccc1C(=O)N1CCN(c2ccccc2)CC1 (stereo not drawn) | 2.13% (inactive)
3 | CCOc1ccc(CN2CCCN(C)CC2)cc1 | -6.01% (inactive)
4 | O=C(Cn1cc(-c2nnnn2-c2ccc(Cl)cc2)c(=O)c2ccccc21)c1ccccc1 | 6.2% (inactive)
5 | Cn1c(=O)n(C)c2cc(/C=N/NC(=O)c3cccc(Br)c3)ccc21 | -16.4% (inactive)
6 | CCC(C)c1ccc(O)c(/C=N/O)c1 (stereo not drawn) | 8.06% (inactive)
7 | CC1(C)CC(=O)C=C(NCCN2CCNCC2)C1 | -22% (inactive)
8 | CC1(C)CC(=O)C=C(NCc2ccncc2)C1 | 41.4% (active)
9 | O=c1c2ccccc2nnn1CSc1nnnn1-c1ccccc1 | -3.85% (inactive)
10 | COc1ccccc1-c1nc(C#N)c(N2CCC(C(N)=O)CC2)o1 | 33.2% (inactive)
11 | CCS(=O)(=O)Nc1ccc(C2=NN(S(=O)(=O)c3ccc(F)cc3)C(c3ccco3)C2)cc1 (stereo not drawn) | 11% (inactive)
12 | CCCCNC(=O)c1onc(CSc2cccc(OC)c2)c1C(=O)O | 25.6% (inactive)
13 | C=C(Cl)COC(=O)C1C2C=CC(C2)C1C(=O)O (stereo not drawn) | 3.3% (inactive)
14 | Cc1cccc(CCNS(=O)(=O)c2ccc(S(=O)(=O)NC3CCCC3)cc2)c1 | -16.4% (inactive)
15 | CC(=O)NC1(c2cccc(F)c2)CCN(CC(=O)NC(C)C)CC1 | 15.8% (inactive)
16 | CCOc1cc2[nH]c(=S)n(CCN3CCCCC3C)c(=O)c2cc1OCC (stereo not drawn) | -2% (inactive)
17 | CCOC(=O)C(=O)Nc1nc(-c2ccccc2)c(CC)s1 | 12.1% (inactive)
18 | COc1ccc(N2CCN(C(=O)CNC(=O)c3ccc(C(C)(C)C)cc3)CC2)cc1 | -1.88% (inactive)
19 | COc1ccc(NC(=O)Cn2c(=O)n(Cc3ccco3)c(=O)c3ccccc32)cc1 | 10.4% (inactive)
20 | CCC1(C)Cc2c(sc3nnn(CC(=O)Nc4ccc(Cl)cc4)c(=O)c23)CO1 (stereo not drawn) | -26.3% (inactive)
21 | CCCC(C)C(=O)Nc1ccc(NC(C)=O)cc1 (stereo not drawn) | -14.8% (inactive)

Row | SMILES | inhibition
22 | Cc1ccc(Cl)cc1NC(=O)COC(=O)C1CCCCC1 | -19.8% (inactive)
23 | Cc1ccccc1NC(=O)c1ccccc1NS(=O)(=O)c1cccc2cccnc12 | 4.72% (inactive)
24 | COC(=O)c1c(-c2cccs2)csc1NC(=O)CSc1ncnc2sc(C)c(C)c12 | -2.76% (inactive)
25 | Cc1nn(C)cc1C(=O)NNC(=S)Nc1ccc(Cl)cc1 | -11.1% (inactive)
26 | COc1ccc(-c2oc(/N=C/N3CCCC3)c(C#N)c2-c2ccc(OC)cc2)cc1 | -15.2% (inactive)
27 | N#Cc1ccccc1CN1C(=O)S/C(=C/c2cccn2-c2cccc(C(=O)O)c2)C1=O | -6.67% (inactive)
28 | CCOC(=O)c1cc(C#N)c(N2CCCCC2)nc1-c1ccccc1 | 20% (inactive)
29 | CCN(CC)CCN1C(=O)C(=O)/C(=C(/O)c2cnn(-c3ccccc3)c2C)C1c1cccs1 (stereo not drawn) | -7.79% (inactive)
30 | Cc1noc(C)c1C(=O)N1CCOCC1 | -11% (inactive)
31 | COc1ccc(-c2nnc(SCC(=O)c3ccc4c(c3)OCCO4)o2)cc1 | -3.12% (inactive)
32 | CC(=O)Nc1ccc(OCC(O)CN2CCN(c3ccccc3Cl)CC2)cc1 (stereo not drawn) | -14% (inactive)
33 | O=C(Nc1ccc2sc3ccccc3c(=O)c2c1)c1ccccc1Cl | 6.33% (inactive)
34 | COc1ccccc1OCc1nc2ccccc2s1 | 7.18% (inactive)
35 | Cc1ccc(S(=O)(=O)N(c2cccc(C)c2)C2CCS(=O)(=O)C2)cc1 (stereo not drawn) | -7% (inactive)
36 | CC(=O)c1ccc(Cc2ncc(C(F)(F)F)cc2Cl)s1 | 25.2% (inactive)
37 | CC1CC(C)CN(S(=O)(=O)c2cccc(C(=O)N3C(=O)c4cccc(N)c4C3=O)c2)C1 (stereo not drawn) | 24.3% (inactive)
38 | O=[N+]([O-])c1ccc(NCCCN2CCOCC2)c(Cl)c1 | -38.6% (inactive)
39 | CN(C)C(CNC(=O)CCCOc1ccccc1)c1ccco1 (stereo not drawn) | -20% (inactive)
40 | COCc1cc(C)nc2sc(C(=O)NC3CCCCC3)c(N)c12 | -36.6% (inactive)
41 | CCC(=O)c1c[nH]c(C(=O)NCC2CCCO2)c1 (stereo not drawn) | 8.77% (inactive)
42 | O=C(NC1CCCCC1)c1cc([N+](=O)[O-])ccc1N1CCOCC1 | 22% (inactive)

Row | SMILES | inhibition
43 | Cc1ccccc1NC(=S)Nc1cccc([N+](=O)[O-])c1 | 34.5% (inactive)
44 | Cc1cccc(COc2ccccc2/C=N/Nc2ccc([N+](=O)[O-])cc2)c1 | 0.38% (inactive)
45 | Cc1cc(C)c(S(=O)(=O)c2ccccc2)c(OC(=O)c2c(F)cccc2Cl)n1 | -3.99% (inactive)
46 | CCc1ccc2nc3sc(C(=O)Nc4nnc(CC)s4)c(N)c3cc2c1 | -67.7% (inactive)
47 | CC1CCN(C(=O)c2cc3nc(C4CC4)cc(C(F)(F)F)n3n2)CC1 | -4.74% (inactive)
48 | Cc1cc(NC(=O)/C=C/C(=O)N(c2ccccc2C)C(C(=O)NC2CCCC2)c2ccc(F)cc2)no1 (stereo not drawn) | -15.6% (inactive)
49 | CCCC(O)(c1ccc(OC)cc1)C(CN(C)C)c1ccccc1 (stereo not drawn) | 3.1% (inactive)
50 | Cc1ccc(NC(=O)Nc2ccc3oc(C)nc3c2)cc1 | 8.59% (inactive)
51 | Nc1ccccc1SCc1cc([N+](=O)[O-])cc2c1OCOC2 | 17.1% (inactive)
52 | O=C(COc1ccc(Cl)cc1)NCCC1=CCCCC1 | 14.2% (inactive)
53 | CCOC(=O)c1sc2nc(SC)nc(-c3ccccc3)c2c1N | -9.12% (inactive)
54 | O=C(NCCc1ccccc1)/C(=C\c1ccc([N+](=O)[O-])cc1)NC(=O)c1ccccc1 | 55.4% (active)
55 | O=C1c2ccccc2C(=O)c2c1cccc2N1CCN(Cc2ccccc2)CC1 | -20.8% (inactive)
56 | CC1CCCN(C(C(=O)Nc2ccc(C(C)C)cc2)c2ccc3c(c2)OCO3)C1 (stereo not drawn) | -23.5% (inactive)
57 | COC(=O)c1sccc1NC(=O)CCC1CCCC1 | -8.56% (inactive)
58 | Cc1ccc(-n2nc(N)c3c(=O)oc(N(C)C)nc32)cc1 | 13.8% (inactive)
59 | CCCc1ccc(OCc2ccc(C(=O)N/N=C/c3cccc([N+](=O)[O-])c3)o2)c(OC)c1 | -2.94% (inactive)
60 | COC(=O)c1ccc(C(=O)OC)c(NC(=S)N2CCCCC2)c1 | -20.3% (inactive)
61 | COc1ccc(NS(=O)(=O)c2ccc(NC(=S)NC(=O)CC(C)C)cc2)cc1 | 3.41% (inactive)
62 | COc1ccccc1C(=O)Nc1ccc(NC(=O)c2ccco2)c(C)c1 | -21.6% (inactive)
63 | CCOC(=O)c1cc2n(c1C)-c1ccccc1C2=O | -27.7% (inactive)
